Screening results deposited in PubChem BioAssay by National Center for Advancing Translational Sciences (NCATS).
D2 PAM-1 = positive allosteric modulators of human D2 dopamine receptor; P14416; HEK293 T-REx D2, calcium flux, EC20 dopamine potentiation; potentiation, % at 10 µM; 0.34% of 340,000 active; AID 485347;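 active = potentiation over 3 SD above the plate norm, cut at about 30% in these data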
Target sequence (P14416 whole entry, looked up): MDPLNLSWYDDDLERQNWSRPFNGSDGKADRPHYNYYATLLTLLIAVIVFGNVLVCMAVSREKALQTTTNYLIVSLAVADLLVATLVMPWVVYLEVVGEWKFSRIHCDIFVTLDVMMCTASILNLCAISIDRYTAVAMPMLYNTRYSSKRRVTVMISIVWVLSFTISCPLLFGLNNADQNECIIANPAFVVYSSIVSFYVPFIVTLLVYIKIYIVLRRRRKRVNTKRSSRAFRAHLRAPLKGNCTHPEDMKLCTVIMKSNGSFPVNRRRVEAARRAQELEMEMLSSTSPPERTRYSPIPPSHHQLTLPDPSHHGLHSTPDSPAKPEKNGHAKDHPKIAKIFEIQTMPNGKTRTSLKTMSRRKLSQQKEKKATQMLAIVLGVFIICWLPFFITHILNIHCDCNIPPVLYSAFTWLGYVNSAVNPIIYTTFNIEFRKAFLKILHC
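Using a no-wash calcium dye in inducible, force-coupled HEK293 Trex cells expressing D2, we tracked fluorescence each second for 180 s after compound, then for 180 s after EC20 dopamine to detect augmented signalling.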
D2 ag-1 = agonists of human D2 dopamine receptor | HEK293 T-REx D2 cells, calcium flux agonist mode | activation, % at 2 µM | 0.53% of 340,000 active | P14416;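 active = activation over 3 SD above normal in the single-dose calcium agonist read, cut at about 30% in these data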
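Calcium-flux readout, 1 cycle/sec over 180 s following compound pin transfer, in inducible HEK293 Trex D2 cells (force-coupled); dopamine controls included. Positive calcium responses during this window marked compounds as potential agonists.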
D2 PAM-2 = positive allosteric modulators of human D2 dopamine receptor. P14416. DiscoveRx D2 beta-arrestin cells, luminescence, 90 min; 100% = 57 uM dopamine signal. AID 624464. potentiation, % (concentration not given with the values). 0.23% of 360,000 active; in the data active = potentiation above about 50%; inconclusive = mostly about 30% to 49%
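PathHunter beta-arrestin assay in DiscoveRx D2 cells. Compounds were added with an EC20 of dopamine (50 nM final) for 90 min at 37 deg C. Luminescence was read 1 h after detection reagent, with 57 uM dopamine as the EC100 control.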
D2 ag-2 = agonists of human D2 dopamine receptor (beta-arrestin). P14416. DiscoveRx PathHunter D2 beta-arrestin, luminescence, 90 min; 100% = 57 uM dopamine signal. activation, % (no concentration beside the values). 0.084% of 360,000 active; in the data active = activation above about 40%; inconclusive = between about 15% and that limit
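DiscoveRx PathHunter D2 beta-arrestin cells (2,100/well) attached overnight, then compound-stimulated 90 min at 37 C in HBSS/10 mM HEPES/0.1% Tween-20 buffer; beta-galactosidase complementation read by luminescence after 1 h at ambient temperature. Dopamine 57 uM final (EC100) as control.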
D2 antagonist = antagonists of human D2 dopamine receptor; P14416; HEK293 TREx D2 cells, calcium flux, dopamine EC80; inhibition, % at 10 µM; 2% of 340,000 active; AID 485344; in the data active = inhibition above about 30%; inactive = below that, where a call was filed
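Calcium flux kinetic readout in an inducible HEK293 TREx D2 line plated overnight at 30 C. After 180 s compound exposure, an EC80 dopamine challenge follows with another 180 s kinetic read to detect antagonism.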
Of the large screens only hits and unclear results are named; the others gave an inactive call; ! = repeats disagree. Compounds with a hit are over-represented: about 2.4% of the library has one in this group of screens.

Cn1nnc2cc(C(=O)N3CCC(c4ccccc4)C3)ccc21 (stereo unspecified)	D2 PAM-1 103
CCCCCCCNC(=O)C1(CC2CC(c3ccc(Cl)cc3)=NO2)CCN(C(=O)c2cc(OCC)c(OCC)c(OCC)c2)CC1 (stereo unspecified)	D2 antagonist 43.9
CCc1nnc(NC(=O)CN2C(=O)/C(=C/c3cc(OC)c(OC)c(OC)c3)SC2=S)s1	D2 PAM-1 31
Cc1ccsc1/C=N/NC(=O)c1ccncc1	none
COc1cc(/C=C/c2nc(C#N)c(N3CCCCCC3)o2)cc(OC)c1OC	none (no result: D2 PAM-2, D2 ag-2, D2 antagonist)
COc1ccc(CCNC(=O)CN(C)S(=O)(=O)c2cccs2)cc1	D2 antagonist 32.2
COc1ccc(Nc2cc(C)c3cc(NC(=O)COc4cccc(C)c4)ccc3n2)cc1	none (no result: D2 PAM-2, D2 ag-2, D2 antagonist)
Cc1ccc(S(=O)(=O)c2cc3ccccc3oc2=O)cc1	none
COc1cccc(/C=N/NC(=O)CN2CC(c3ccccc3)CC2=O)c1OC (stereo unspecified)	D2 antagonist 38.1
O=C(Nc1nc2ccccc2s1)c1cccc(S(=O)(=O)N2CCc3ccccc32)c1	none (no result: D2 PAM-1, D2 ag-1, D2 antagonist)
CC(=O)c1cccc(N(CC(=O)Nc2ccccc2F)S(C)(=O)=O)c1	D2 antagonist 46
COC(=O)C1CCN(S(=O)(=O)c2ccc(NC(C)=O)cc2)CC1	none
COc1ccc(CN2CCN(Cc3ccc4ccccc4c3)CC2)cc1OC	none
CCOC(=O)c1[nH]ncc1CN1CCCC(C(=O)c2ccc(OC)c(OC)c2)C1 (stereo unspecified)	none (no result: D2 PAM-1, D2 ag-1, D2 antagonist)
COc1cc(C2CC(=O)Nc3ccc4ccccc4c32)ccc1OC(=O)C(C)C (stereo unspecified)	none (no result: D2 PAM-1, D2 PAM-2, D2 ag-2, D2 antagonist)
CC(=O)N1c2ccc(S(=O)(=O)N(C)CC(=O)N3CCCC3)cc2CC1C (stereo unspecified)	D2 PAM-1 42
CCOc1ccc(-c2c(C)nn3c(-c4ccccc4)c(C(=O)NCCOC)cnc23)cc1OCC	none (no result: D2 PAM-2, D2 ag-2, D2 antagonist)
COc1cccc(C2=CC(c3ccccc3F)n3ncc(C(=O)Nc4ccc(C)cc4)c3N2)c1 (stereo unspecified)	none (no result: D2 PAM-2, D2 ag-2, D2 antagonist)
Cc1ccc(NC(=O)CC2Nc3cc(C)c(C)cc3NC2=O)c(C)c1 (stereo unspecified)	none (no result: D2 PAM-2, D2 ag-2, D2 antagonist)
Cc1cc(C)cc(NC(=O)C(=O)NC(C)c2ccccc2)c1 (stereo unspecified)	none (no result: D2 PAM-2, D2 ag-2, D2 antagonist)
CCCC1CCc2c(sc(NC(=O)OCC)c2C#N)C1 (stereo unspecified)	D2 PAM-1 34 (no result: D2 antagonist)
N#C/C(=C/c1ccc(-c2ccccc2)o1)c1nc(-c2cccs2)cs1	D2 ag-1 87
CC1CCCN(Cc2ccc(OCc3ccccc3)cc2)C1 (stereo unspecified)	D2 antagonist 46.3
O=C1c2ccccc2NC(c2cccs2)N1NS(=O)(=O)c1ccccc1 (stereo unspecified)	none
Cc1ccc(NNC(=O)c2cc(C)on2)c(C)c1	none
CC(C)N1CCN(Cc2ccccc2-c2ccco2)CC1CCO (stereo unspecified)	none
O=C(NCc1ccccc1)C1CCN(S(=O)(=O)c2ccc(N3CCCC3=O)cc2)CC1	none
O=C(CN1CCN(S(=O)(=O)c2ccc(Cl)cc2)CC1)Nc1ccc(F)cc1F	D2 antagonist 39.0
CCOc1ccccc1NC(=O)Nc1cc(S(=O)(=O)N(C)C)ccc1C	none (no result: D2 PAM-1, D2 ag-1, D2 antagonist)
CCN(CC)S(=O)(=O)c1cccc(NC(=O)COC(=O)c2ccc(Br)o2)c1	none
COc1ccc(C2/C(=C(/O)c3ccc(S(=O)(=O)N4CCOCC4)cc3)C(=O)C(=O)N2CCN2CCOCC2)cc1 (stereo unspecified)	D2 antagonist 40
C/C(Cn1nnc([N+](=O)[O-])n1)=N\NC(=O)c1ccccc1O	D2 ag-2 inconclusive
O=C(O)c1cccc(NC2=C(Cl)C(=O)c3ccccc3C2=O)c1	D2 ag-2 41 (no result: D2 ag-1, D2 antagonist)
O=C1C(=NO)CCc2ccccc21	D2 PAM-2 80, D2 ag-2 inconclusive (no result: D2 PAM-1, D2 ag-1, D2 antagonist)
CCc1noc(C)c1C(=O)NNC(=O)c1nn(CC)c(=O)c2ccccc12	none
CCCOc1ccc(C(=O)NNC(=S)NC(=O)c2ccccc2)cc1	D2 ag-1 44.6
Cc1cc(C)c(NC(=O)COCc2cc(-c3cccs3)on2)c(C)c1	none (no result: D2 PAM-2, D2 ag-2, D2 antagonist)
O=C(O)c1ccccc1NC(=O)c1cc2ccccc2oc1=O	D2 PAM-2 50.8
COC(=O)C1=CN(CC2CCCO2)C=C(C(=O)OC)C1c1ccccc1C(F)(F)F (stereo unspecified)	D2 antagonist 43.4
COc1ccc(Cl)cc1NC(=O)CSc1nnc(COc2ccccc2)n1N	D2 antagonist 54
Cc1ccc(Cl)cc1S(=O)(=O)N1CCC(C(=O)NC2CCN(Cc3ccccc3)CC2)CC1	D2 antagonist 31
Fc1ccc(Nc2nc(SCc3cccc(F)c3)nc3ccccc23)cc1	none (no result: D2 PAM-2, D2 ag-2, D2 antagonist)
COC(=O)CN1C(c2cccc(Cl)c2)=Nc2ccc(Cl)cc2C1c1ccccc1 (stereo unspecified)	none
c1ccc(-c2cnn3c(-c4ccccc4)c(-c4ccccc4)nc3n2)cc1	D2 ag-1 137, D2 antagonist 39
COCCN1CC(O)=C(c2nc3ccccc3c(=O)[nH]2)C1=N	D2 antagonist 38.2
COc1ccc(-n2c(=O)c3sc4ccccc4c3n(C)c2=O)cc1	none (no result: D2 PAM-2, D2 ag-2, D2 antagonist)
Cn1nnnc1SCC(=O)Nc1ccc(Br)cc1Cl	D2 PAM-1 44
CC1(C)CC(=O)C2=C(C1)N(c1ccccc1)C(=O)C2(O)C(F)(F)F (stereo unspecified)	D2 antagonist 35.6
CC(=O)n1c2ccccc2c2nc(NC(C)C)sc21	D2 PAM-2 67
CN1CCN(c2nc(-c3cccs3)nc3ccccc23)CC1	D2 antagonist 32.3
Cc1ccc2nc(NCCC(=O)O)nc(-c3ccccc3)c2c1	D2 PAM-1 31.3
O=C(Nc1ccccc1N1CCN(C(=O)c2ccccc2)CC1)c1cc2ccccc2o1	D2 antagonist 62.9
COc1ccc(Br)cc1CN1CCCC(C(=O)N2CCCCCC2)C1 (stereo unspecified)	D2 antagonist 32
O=C(C1COc2ccccc2O1)N1CCc2ccccc21 (stereo unspecified)	D2 antagonist 35.3
CN(C)c1ccc(N/C=C/C(=O)c2ccco2)cc1	D2 PAM-2 55
COc1cccc(OC)c1OC(=O)C1CC(=O)N(c2ccc3c(c2)OCCO3)C1 (stereo unspecified)	none (no result: D2 PAM-1, D2 ag-1, D2 antagonist)
Cc1ccc(NC2=C(NC(=O)c3ccccc3)C(=O)c3ccccc3C2=O)cc1Cl	D2 PAM-2 65
Cc1ccc(S(=O)(=O)N2CCCCC2)cc1NC(=O)COC(=O)C1=COCCO1	D2 PAM-1 38
CC(Oc1ccc2ccc(=O)oc2c1)C(=O)NC(Cc1c[nH]c2ccc(O)cc12)C(=O)O (stereo unspecified)	D2 antagonist 44
CCCOC(=O)Nc1nnc(CCC)s1	D2 antagonist 44
CCc1cc2c(=O)oc(-c3ccc(Br)cc3)nc2s1	D2 antagonist 32.8
COc1ccc2cc(CN(CCc3ccccc3)Cc3nnnn3CC3CCCO3)c(=O)[nH]c2c1 (stereo unspecified)	none
COc1cccc(/C=C/C(=O)Nc2ccc(C(=O)Nc3cccc(S(N)(=O)=O)c3)cc2)c1OC	D2 antagonist 77
Cc1cc(O)ccc1N/C=C1\CCCC1=O	D2 PAM-2 64
